Reference: PubChem BioAssay (NCATS)
Inconclusive results are not listed. Calls of active or inactive are those of the source. Calls come from the whole dose curve; as a rule, active = well fitted inhibition curve with a large enough effect; inconclusive = small, poorly fitted or top-dose-only effect; inactive = flat fitted curve, though single readings scatter.

What was measured:
HEK293 = test: Cytotoxic Profiling of Annotated Libraries Using Quantitative High-Throughput Screening (AID 1296008); conditions: Five cell lines viability, CellTiter-Glo ATP luminescence, 48-72 h; max response: hits give low values; for max response: % is set by controls: 0 for no effect and ±100 for the full control effect
Procedure, shortened: (§1)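 Compounds were pin-transferred onto cells and incubated 48 or 72 hr at 37 degree Celsius, 95% humidity. CellTiter-Glo was added, plates sat 10 min at room temperature, then ATP-coupled luminescence was imaged as the viability read-out.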

HaCat = test: as above; conditions: Five cell lines viability, CellTiter-Glo ATP luminescence, 48-72 h; max response: hits give low values
Procedure, shortened: as §1

KB-3-1 = test: as above; conditions: Five cell lines viability, CellTiter-Glo ATP luminescence, 48-72 h; max response: hits give low values
Procedure, shortened: as §1

NIH3T3 = test: as above; conditions: Five cell lines viability, CellTiter-Glo ATP luminescence, 48-72 h; max response: hits give low values
Procedure, shortened: as §1

HEK293T = test: qHTS assay to identify novel small-molecules to repurpose for Merkel cell carcinoma treatment (AID 1296009); conditions: MCC and control cell lines, CellTiter-Glo viability, 72 h; series mostly up to 44.8 µM
Procedure, shortened: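 Cells exposed to NPC (8-point) and MIPE (11-point) compound dilutions for 72 hr at 37 degree celsius; viability read by CellTiter-Glo luminescence, normalized to no-cell and DMSO in-plate controls.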
Note: nearly all actives have a fitted effect of over 60% in size.

C[C@@H]1O[C@@H](O[C@H]2[C@H](O)[C@@H](O)[C@H](OC[C@H]3O[C@@H](OC(=O)[C@]45CCC(C)(C)C[C@H]4C4=CCC6[C@@]7(C)C[C@H](O)[C@H](O[C@@H]8O[C@H](CO)[C@@H](O)[C@H](O)[C@H]8O)[C@@](C)(C(=O)O)C7CC[C@@]6(C)[C@]4(C)CC5)[C@H](O[C@@H]4O[C@H](CO)[C@@H](O)[C@H](O)[C@H]4O)[C@@H](O)[C@@H]3O)O[C@@H]2CO)[C@H](O)[C@H](O)[C@H]1O (stereo not given in full)
inactive: outcome (HEK293) | max response (HaCat) 4.68% | max response (KB-3-1) 7.15% | max response (NIH3T3) 3.41% | outcome (HEK293T) inactive [at 9.27 µM]

N#CC1C(=O)Nc2scc(-c3ccc(-c4ccccc4O)cc3)c2C1=O (stereo not given)
inactive: outcome (HEK293) | max response (HaCat) 1.11% | outcome (KB-3-1) | outcome (NIH3T3) | Potency (HEK293T)

C/C(=C\CO)CC/C=C(\C)C(=O)O[C@H]1[C@H](OC2OC=C(C(=O)O)C3CCC(C)(O)C23)O[C@H](CO)[C@@H](O)[C@@H]1O (stereo not given in full)
inactive: outcome (HEK293) | max response (HaCat) 1.01% | outcome (KB-3-1) | max response (NIH3T3) 0.631% | Potency (HEK293T)

COC(=O)C1=CO[C@@H](O[C@@H]2O[C@H](CO[C@@H]3O[C@H](COC(=O)/C=C/c4ccc(O)cc4)[C@@H](O)[C@H](O)[C@H]3O)[C@@H](O)[C@H](O)[C@H]2O)[C@@H]2C(CO)=CC[C@H]12
inactive: outcome (HEK293) | max response (HaCat) 0.423% | max response (KB-3-1) 6.83% | max response (NIH3T3) 0.0703% | Potency (HEK293T)

COc1cc(/C=C/C(=O)O[C@H]2[C@H](O)[C@@H](CO)O[C@@]2(CO)O[C@H]2O[C@H](COC(=O)c3ccc(O)cc3)[C@@H](O)[C@H](O)[C@H]2O)cc(OC)c1OC
inactive: outcome (HEK293) | max response (HaCat) 4.76% | max response (KB-3-1) 3.54% | outcome (NIH3T3) | Potency (HEK293T)

OCc1ccccc1O[C@@H]1O[C@H](CO)[C@@H](O)[C@H](O)[C@H]1O
inactive: outcome (HEK293) | max response (HaCat) -0.335% | max response (KB-3-1) 6.41% | max response (NIH3T3) -2.31% | Potency (HEK293T)

CN1C(=O)N[C@@H](Cc2c[nH]c3c(Cl)cccc23)C1=O
inactive: outcome (HEK293) | max response (HaCat) -0.267% | max response (KB-3-1) -1.43% | outcome (NIH3T3) | Potency (HEK293T)

O=C(OCC12OC1C=CC(OC(=O)c1ccccc1)C2O)c1ccccc1 (stereo not given)
inactive: outcome (HEK293) | max response (HaCat) 0.27% | max response (KB-3-1) 9.03% | max response (NIH3T3) -13.1% | Potency (HEK293T)

OC[C@H]1O[C@@H](n2cnc3c(NCc4ccc(O)cc4)ncnc32)[C@H](O)[C@@H]1O
inactive: outcome (HEK293) | max response (HaCat) -13.2% | max response (KB-3-1) -13.6% | outcome (NIH3T3) | Potency (HEK293T)

CC1=CCC2C(C)(CO)CCCC2(C)C1CC12OC1C(O)C(CO)=CC2O (stereo not given)
inactive: outcome (HEK293) | max response (HaCat) -8.88% | outcome (KB-3-1) | outcome (NIH3T3) | Potency (HEK293T)

O=C(/C=C/c1ccc(O)c(O)c1)OCc1ccccc1O[C@@H]1O[C@H](CO)[C@@H](O)[C@H](O)[C@H]1O
inactive: outcome (HEK293) | max response (HaCat) 1.88% | max response (KB-3-1) 0.279% | max response (NIH3T3) -4.16% | Potency (HEK293T)

C[C@@H]1O[C@@H](O[C@H]2[C@H](O[C@H]3CC[C@@]4(C)C(CC[C@]5(C)C4CC=C4C6CC(C)(C)CC[C@]6(C(=O)O[C@@H]6O[C@H](CO[C@@H]7O[C@H](CO)[C@@H](O[C@@H]8O[C@@H](C)[C@H](O)[C@@H](O)[C@H]8O)[C@H](O)[C@H]7O)[C@@H](O)[C@H](O)[C@H]6O)CC[C@]45C)[C@]3(C)CO)OC[C@H](O)[C@@H]2O)[C@H](O)[C@H](O)[C@H]1O (stereo not given in full)
inactive: outcome (HEK293) | max response (HaCat) -8.43% | max response (KB-3-1) 4.12% | max response (NIH3T3) -6.66% | outcome (HEK293T) inactive [at 9.27 µM]

C=C(C)[C@@H]1CC[C@](C)(O)[C@@H](OC(=O)c2ccccc2)C1
inactive: outcome (HEK293) | max response (HaCat) -0.346% | max response (KB-3-1) 2.9% | outcome (NIH3T3) | Potency (HEK293T)

COc1cc(/C=C/C(=O)O[C@H]2[C@H](OC(=O)/C=C/c3cc(OC)c(O)c(OC)c3)O[C@H](CO[C@@H]3O[C@H](CO)[C@@H](O)[C@H](O)[C@H]3O)[C@@H](O)[C@@H]2O)ccc1O
inactive: outcome (HEK293) | max response (HaCat) -26% | max response (KB-3-1) 7.55% | max response (NIH3T3) -14.9% | Potency (HEK293T)

COC1C2=C(COC2=O)C2(C)CCCC(C)(CO)C2C1OC(=O)c1ccccc1 (stereo not given)
inactive: outcome (HEK293) | max response (HaCat) -2.64% | outcome (KB-3-1) | outcome (NIH3T3) | Potency (HEK293T)

C/C(=C/CCC(CO)C1CCC2(C)C3CCC4C(C)(C)C(OC5OC(CO)C(O)C(O)C5O)CC(O)C45CC35CCC12C)COC1OC(CO)C(O)C(O)C1O (stereo not given)
inactive: outcome (HEK293) | max response (HaCat) -8.45% | max response (KB-3-1) -1.63% | max response (NIH3T3) 0.608% | Potency (HEK293T)

CCOC(=O)N1CCC(NCCNC(=O)c2ccccc2C)CC1
inactive: outcome (HEK293) | max response (HaCat) -7.3% | max response (KB-3-1) 6.5% | outcome (NIH3T3) | Potency (HEK293T)

C=CC1(C)CC(OC(=O)C(=C)C(O)COC(C)=O)C(C(=C)C(=O)OC)C(O)C1C(=C)CO (stereo not given)
inactive: outcome (HEK293) | max response (HaCat) -1.47% | max response (KB-3-1) 1.8% | max response (NIH3T3) 0.638% | Potency (HEK293T)
